Consider 59 molecules from PubChem BioAssay AID372 (MTDP, 2006).

Molecules are shown by their SMILES. The whole screen tested about 100,000 compounds, of which about 770 (0.77%) were called active. Rule as the data show it: active = inhibition above about 50%; inactive = the rest. For the sample, actives were picked, then their nearest neighbours and some compounds at random.

For the test, the target named is Gag-Pol polyprotein (Human immunodeficiency virus type 1 group M subtype B (isolate HXB2)) (UniProt P04585). The test can be described thus: RNase H inhibition, HIV 1 Gag Pol polyprotein, FRET biochemical assay, screening (AID 372). The note with it: HIV-1 RT RNase H, FRET RNA/DNA substrate fluorescence; at 10 µM; active compounds read high.
As to `Cc1ccc2oc(-c3ccc(NC(=O)c4cccnc4)cc3O)nc2c1`, the inhibition (in general, the percentage by which the read-out fell short of the control) was 21% (inactive).
With `COc1ccc(C2/C(=C(/O)c3ccccc3)C(=O)C(=O)N2c2ccc(C)cc2)cc1` (centres undefined), the inhibition was 7% (inactive).
The result for `COc1cccc(-c2nc(-c3cccc([N+](=O)[O-])c3)no2)c1` reads 5% (inactive); that for `CSCCOC(=O)C1=C(C)NC(=O)NC1c1ccc([N+](=O)[O-])cc1` (centres undefined), 22% (inactive).
As for `COC(=O)C1=C(C(=O)OC)SC2(S1)C(C(=O)OC)=C(C(=O)OC)SC1=C2c2cccc(C)c2NC1(C)C`, the inhibition is 18% (inactive).
In the case of `COc1cc(/C=C2\SC(=Nc3ccc(C)c(Cl)c3)NC2=O)ccc1O`, the inhibition is 47% (inactive).
For `O=C(c1ccccc1)c1ccc(O)c(O)c1`, the inhibition was 60% (active).
The result for `C=CCc1ccccc1OCCOc1ccc(Br)cc1/C=C(\C#N)C(N)=O` reads 60% (active).
`O=C1NC(=Nc2cccc(Cl)c2Cl)S/C1=C\c1ccc(F)cc1`: the inhibition is 22% (inactive).
The result for `Cc1ccc(/C=C/C(=O)NC(=S)Nc2ccc(S(=O)(=O)N=C(N)N)cc2)cc1` reads 63% (active); that for `O=C(Nc1cc([N+](=O)[O-])ccc1F)c1ccc(-c2cc(Cl)ccc2Cl)o1`, 31% (inactive); that for `CC(C)NS(=O)(=O)c1ccc(Br)cc1`, 0% (inactive).
The value for `N#C/C(=C/c1cccc(Cl)c1)C(=O)Nc1cccc(Br)c1` was 12% (inactive); that for `COc1cc(/C=C2\SC(=S)NC2=O)cc(Br)c1OC` was 5% (inactive); that for `CCOc1ccc(C(=O)Nc2ccc(-c3nc4ccc(C)cc4o3)cc2)cc1Cl` was 59% (active).
The result for `COc1ccc(Nc2ccc(C(F)(F)F)cc2[N+](=O)[O-])cc1` reads 7% (inactive).
With `COc1ccccc1N1CCN(C(=O)Cc2ccc(Cl)cc2)CC1`, the inhibition is 5% (inactive).
The value for `COc1ccc(C(=O)NC(=S)Nc2ccc3nn(-c4ccc(F)cc4)nc3c2)cc1[N+](=O)[O-]` was 38% (inactive); that for `COc1ccc2ccccc2c1/C=N/NC(=O)c1ccc(-c2ccccc2)cc1` was 13% (inactive); that for `CC(C)c1ccc(/C=C2/C(=O)NN(c3ccccc3)C2=O)cc1` was 4% (inactive).
The value for `Cc1cc(/C=C(\C#N)C(=O)Nc2ccccc2)c(C)n1-c1sc2c(c1C#N)CCCC2` was 15% (inactive).
In the case of `O=C1NC(=O)N(c2ccccc2)C(=O)/C1=C\c1ccc(-c2ccc([N+](=O)[O-])cc2)o1`, the inhibition is 7% (inactive).
The result for `O=C1C(Cl)=C(Nc2cccc(Cl)c2)C(=O)N1c1cc(Cl)ccc1Cl` reads 0% (inactive); that for `N#C/C(=C\Nc1ccc(S(=O)(=O)Nc2nccs2)cc1)c1nc(-c2ccc(-c3ccccc3)cc2)cs1`, 16% (inactive); that for `CC(NC(=O)CSc1ncc(-c2ccccc2)[nH]1)c1ccccc1` (centres undefined), 12% (inactive).
The value for `NC1=NC(=O)/C(=C/c2ccc(OS(=O)(=O)c3ccc4ccccc4c3)cc2)S1` was 20% (inactive); that for `O=C1c2cccc3c(Cl)ccc(c23)C(=O)N1O` was 15% (inactive).
As for `Oc1ccc(Cl)cc1-c1cc(-c2ccc(Cl)cc2)n[nH]1`, the inhibition was 0% (inactive).
The result for `CC(=O)c1ccc(NC(=S)Nc2ccc3nccnc3c2)cc1` reads 10% (inactive); that for `Cc1nc(=O)c(-c2ccccc2)c(C)n1-c1ccc(C(=O)O)c(O)c1`, 0% (inactive).
The value for `COc1cccc(N=Cc2c(O)ccc3ccccc23)c1` was 13% (inactive).
The result for `O=C(NC(=S)Nc1cccc(-c2nc3cc(Cl)ccc3o2)c1)c1ccc(Br)cc1` reads 9% (inactive); that for `CC1=NN(c2ccc(S(N)(=O)=O)cc2)C(=O)/C1=C\c1ccc(-c2ccc(Cl)c([N+](=O)[O-])c2)o1`, 80% (active).
As for `Cc1cc(-c2ccc(/C=C3/C(=O)NN(c4ccc(F)cc4)C3=O)o2)c([N+](=O)[O-])cc1C`, the inhibition was 5% (inactive).
Consider `O=C1NC(=S)N/C1=C/c1ccc(-c2cc([N+](=O)[O-])ccc2Cl)o1`, for which the inhibition is 50% (active).
The value for `CC1=C(C(=O)Nc2ccc(Br)cc2)C(c2ccc(Br)cc2)NC(=S)N1` (centres undefined) was 11% (inactive); that for `O=C(Nc1ccccc1Cl)c1ccc(N2C(=O)c3ccccc3C2=O)cc1` was 16% (inactive); that for `Cc1ccc(N=C2NC(=O)/C(=C/c3ccc(-c4cc([N+](=O)[O-])ccc4Cl)o3)S2)cc1Cl` was 25% (inactive).
The result for `Nc1cccc(-c2nc3cc(Cl)cc(Cl)c3o2)c1` reads 55% (active); that for `COc1cc(C=O)ccc1OCCCOc1cc(C)c(Cl)cc1C`, 21% (inactive).
For the molecule `CC(C)NC(=O)C12CC3(C)CC(C)(CC(C)(C3)C1)C2`, the inhibition was 0% (inactive).
As for `COc1ccc(C(=O)Nc2ccc(NC(=O)c3ccccc3)cc2)cc1[N+](=O)[O-]`, the inhibition is 23% (inactive).
The result for `CCOC(=O)c1sc(NC(=O)c2cc(Cl)ccc2OC)c(C(N)=O)c1C` reads 2% (inactive); that for `CCOC(=O)C1=C(C)N=c2s/c(=C\c3ccc([N+](=O)[O-])o3)c(=O)n2C1c1ccc(SC)cc1` (centres undefined), 20% (inactive); that for `N#C/C(=C\c1cc(Br)ccc1OCc1ccccc1)C(N)=O`, 10% (inactive).
The result for `O=C(COc1ccc(Br)cc1)Nc1ccc(-c2nc3cc(Cl)ccc3o2)cc1` reads 59% (active); that for `Cc1cc(C)c(NC(=O)COc2ccccc2[N+](=O)[O-])c(C)c1`, 5% (inactive); that for `O=C(/C=C/c1ccco1)/C=C/c1ccc(-c2ccc(Br)cc2)o1`, 33% (inactive).
The result for `O=C(c1cc(-c2ccccc2)nc2ccccc12)N1CCc2ccccc2C1` reads 9% (inactive).
Regarding `CC12CN3CC(C)(CN(C1)C3c1c[nH]c3ccccc13)C2=O` (centres undefined), the inhibition was 6% (inactive).
The result for `Cc1csc(NC(=O)C2CC3CCC2C3)n1` (centres undefined) reads 4% (inactive).
The result for `CC(=O)Oc1ccc(-c2cccc(C(=O)OC(C)C)c2)cc1` reads 9% (inactive).
In the case of `O=C(COc1ccc([N+](=O)[O-])cc1)Nc1ccc2oc(-c3ccc(Br)cc3)nc2c1`, the inhibition is 14% (inactive).
The result for `Cc1cccc(-c2nc3cc(NC(=O)Cc4ccc(Cl)cc4)ccc3o2)c1` reads 53% (active); that for `COc1cc(-c2nc3sc4c(c3c(=O)[nH]2)CCCC4)ccc1OCC(=O)O`, 5% (inactive); that for `CC(=O)Nc1ccc(NC(=O)c2cccc3ccccc23)cc1`, 32% (inactive).
For the molecule `Cc1nnc(N/N=C/c2cccc([N+](=O)[O-])c2)[nH]c1=O`, the inhibition was 8% (inactive).
The value for `NNC(=O)c1cc(C(=O)O)nc2ccc(Br)cc12` was 6% (inactive); that for `CCOC(=O)C1=C(C)N=c2s/c(=C\c3ccc(OCc4cccc5ccccc45)c(OC)c3)c(=O)n2C1c1ccc(OC)cc1` (centres undefined) was 14% (inactive).
